Screening results from PubChem.
NPSR antagonist: qHTS Assay for Antagonists of the Neuropeptide S Receptor: cAMP Signal Transduction. CHO-NPSR cells, cAMP TR-FRET, antagonist mode. Potency, µM (doses to about 38.3 µM), without a hit: top-dose activity change, negative = inhibition, hits mostly inhibitors. 220,000 compounds, 1% hits. AID 1461, 2008; further: potency means the concentration at half of the fitted maximal effect; on the % scale 0 is the no-effect control and ±100 the full control effect; nearly all actives have a fitted effect of over 50% in size
Target sequence (Q6W5P4 whole entry, looked up): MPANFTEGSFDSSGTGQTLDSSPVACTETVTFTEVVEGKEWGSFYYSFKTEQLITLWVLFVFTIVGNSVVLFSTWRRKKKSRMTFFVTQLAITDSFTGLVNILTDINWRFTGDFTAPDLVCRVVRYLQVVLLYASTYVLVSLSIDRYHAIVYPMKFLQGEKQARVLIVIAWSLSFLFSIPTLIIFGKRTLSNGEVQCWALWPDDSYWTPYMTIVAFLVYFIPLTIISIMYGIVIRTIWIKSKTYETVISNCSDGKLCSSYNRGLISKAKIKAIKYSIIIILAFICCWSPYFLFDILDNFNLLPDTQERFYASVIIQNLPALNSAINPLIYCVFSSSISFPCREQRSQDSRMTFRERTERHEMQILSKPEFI
GALK inhibitor: qHTS Assay for Inhibitors of Human Galactokinase (GALK); P51570; 270,000 compounds, 0.007% hits; Potency, µM (highest dose often 57.5 µM), inactives show at the top dose activity change, negative = inhibition, hits mostly inhibitors; Purified GALK, Kinase-Glo residual ATP luminescence; AID 1868, 2009; further: potency means the concentration at half of the fitted maximal effect; on the % scale 0 is the no-effect control and ±100 the full control effect
Target sequence (P51570 whole entry, looked up): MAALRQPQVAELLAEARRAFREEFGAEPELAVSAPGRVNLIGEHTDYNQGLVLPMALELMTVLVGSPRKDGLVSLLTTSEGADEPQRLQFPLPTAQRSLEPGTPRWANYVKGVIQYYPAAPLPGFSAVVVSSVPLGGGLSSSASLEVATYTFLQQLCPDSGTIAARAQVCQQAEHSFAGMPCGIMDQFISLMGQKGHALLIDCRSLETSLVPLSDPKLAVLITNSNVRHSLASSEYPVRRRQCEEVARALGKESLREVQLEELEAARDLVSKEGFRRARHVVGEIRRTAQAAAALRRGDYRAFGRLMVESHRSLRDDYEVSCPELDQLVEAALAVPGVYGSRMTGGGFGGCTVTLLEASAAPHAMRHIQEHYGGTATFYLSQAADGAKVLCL
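GALK at 5 nM final was combined with compound, 35 uM ATP and 100 uM galactose in HEPES pH8.0 with MgCl2 and DTT. The reaction ran one hour at room temperature before luminescent ATP detection.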
TrxR1 substrate: qHTS Assay for Substrates of Mammalian Selenoprotein Thioredoxin Reductase 1 (TrxR1): qHTS. Thioredoxin reductase 1, cytoplasmic (Rattus norvegicus), O89049. purified TrxR1 substrate turnover, NADPH consumption readout. Potency, µM (top dose mostly 114 µM), for the others: top-dose activity change, negative = substrate turnover. 390,000 compounds, 0.01% hits; further: potency means the concentration at half of the fitted maximal effect; on the % scale 0 is the no-effect control and ±100 the full control effect; nearly all actives have a fitted effect of over 50% in size
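Rat TrxR1, dispensed at 90 nM, was prereduced with 400 uM NADPH (final) for 5 min at ~22 deg C, then incubated with compound 15 min before 400 uM selenite. A first-read NADPH fluorescence drop versus no-compound background flagged substrates.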
TrxR1 inh-1: qHTS Assay for Inhibitors of Mammalian Selenoprotein Thioredoxin Reductase 1 (TrxR1): qHTS | AID 588453, 2011 | Thioredoxin reductase 1, cytoplasmic (Rattus norvegicus), O89049 | Potency, µM (highest dose often 114 µM), without a hit: top-dose activity change, negative = inhibition, usual class: inhibitors | 390,000 compounds, 1% hits | recombinant rTrxR1, NADPH fluorescence consumption, selenite substrate; further: potency means the concentration at half of the fitted maximal effect; on the % scale 0 is the no-effect control and ±100 the full control effect; nearly all actives have a fitted effect of over 65% in size
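Rat TrxR1 (90 nM in the dispensed reagent) was pre-reduced with 400 uM NADPH for 5 min at room temperature, then incubated with compound for 15 min. After 400 uM selenite was added, NADPH fluorescence (Ex 340/Em 450 nm) was followed for 8 min.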
TRb SRC2 Alpha: Protein Interaction Secondary Assay for Inhibitors of the Interaction of Thyroid Hormone Receptor and Steroid Receptor Coregulator 2, Alpha Screen; Potency, µM; AlphaScreen TRb LBD-SRC2 peptide binding, luminescence; shares compounds with TrxR1 inh-1; 30 compounds, 50% hits; calls by dose curve
HepG2 tox: Cell Viability Secondary Assay for Inhibitors of the Interaction of Thyroid Hormone Receptor and Steroid Receptor Coregulator 2 | AID 2447, 2010 | Potency, µM | shares compounds with TrxR1 inh-1 | HepG2 viability, ATP luminescence (CellTiter-Glo), 72 h | 40 compounds, 50% hits; calls by dose curve
AR-SRC2 inh: Androgen Receptor Selectivity Assay for Inhibitors of the Interaction of Thyroid Hormone Receptor and Steroid Receptor Coregulator 2; AID 2448, 2010; 25 tested, under 10 active; shares compounds with TrxR1 inh-1; AR-LBD Tx-SRC2-3 fluorescence polarization, 3 h; calls only; call rule not given here
PPARg-DRIP2 inh: PPAR gamma Selectivity Assay For Inhibitors of the Interaction of Thyroid Hormone Receptor and Steroid Receptor Coregulator 2 | shares compounds with TrxR1 inh-1 | PPARg LBD / Texas Red DRIP-2 peptide, fluorescence polarization, 3 h | Potency, µM | 25 tested, under 10 active | AID 2449, 2010; calls by dose curve
VDR-SRC2 FP sel: Vitamin D Receptor Selectivity Assay for Inhibitors of the Interaction of Thyroid Hormone Receptor and Steroid Receptor Coregulator 2; 25 tested, under 10 active; VDR LBD/SRC2-3 peptide, fluorescence polarization, 3 h; AID 2455, 2010; Potency, µM; shares compounds with TrxR1 inh-1; calls by dose curve
TRb SRC2 FluoFP: Secondary Confirmation Assay for Inhibitors of the Interaction of Thyroid Hormone Receptor and Steroid Receptor Coregulator 2, Fluorescein Fluoroprobe; Potency, µM; TRb LBD / fluorescein-SRC2 peptide, fluorescence polarization; AID 2487, 2010; shares compounds with TrxR1 inh-1; 20 tested, under 10 active; call rule not given here
GR counterassay: qHTS Assay for Inhibitors of Mammalian Selenoprotein Thioredoxin Reductase 1 (TrxR1): Counterassay in Glutathione Reductase (GR). purified GR, DTNB reduction absorbance 405 nm kinetic. AID 652020, 2013. 55 tested, under 10 active. shares compounds with TrxR1 inh-1. activity change, negative = inhibition, % at 57.1 µM
TrxR1 inh-2: qHTS Assay for Inhibitors of Mammalian Selenoprotein Thioredoxin Reductase 1 (TrxR1): Hit Validation in Primary Screen. shares compounds with TrxR1 inh-1. 55 compounds, 50% hits. Potency, µM, usual class: inhibitors. recombinant TrxR1, NADPH fluorescence consumption, selenite substrate. AID 652023, 2013
TrxR1 insulin MOA: qHTS Assay for Inhibitors of Mammalian Selenoprotein Thioredoxin Reductase 1 (TrxR1): Insulin MOA Assay. Potency, µM. AID 652037, 2013. shares compounds with TrxR1 inh-1. 55 compounds, 20% hits. TrxR1 Trx-coupled insulin reduction, NADPH absorbance 340 nm;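 active means compounds with a measured potency under 100 micromolar; inconclusive means filed, but no rule given; inactive means potency at or above that, or unmeasurable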
TrxR1 inh-3: qHTS Assay for Inhibitors of Mammalian Selenoprotein Thioredoxin Reductase 1 (TrxR1): DTNB Assay; shares compounds with TrxR1 inh-1; purified TrxR1, DTNB reduction, A412; Potency, µM; 55 compounds, 90% hits;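 active means a half-inhibiting concentration could be measured and was below 100 µM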
* = called active by the depositor; i = inactive; ? = inconclusive; / = no result shown; [ ] = remark or other dose. Shown are actives, neighbours in structure and some others; about 1.2% of the full set was active somewhere. Unless noted, the call rests on the fitted dose curve; in most records, active means well fitted curve in the direction sought with a large enough effect; inconclusive means small, poorly fitted or top-dose-only effect, or another doubt; inactive means no such curve, though single readings can be large; an effect the other way counts as inactive or inconclusive.

SMILES | NPSR antagonist | GALK inhibitor | TrxR1 substrate | TrxR1 inh-1 | GR counterassay | TrxR1 inh-2 | TrxR1 insulin MOA | TrxR1 inh-3 | others
O=C(NNC(=S)NC(=O)c1ccc(Br)cc1)c1cccc([N+](=O)[O-])c1 | / | 3% | -1% | ? | / | / | / | /
Nc1ccc(C(=O)O)cc1 | / | / | 10% | 22% | / | / | / | /
Cc1ccc(Nc2c(-c3ccc(C)o3)nc3cnccn23)cc1 | -20%[46.1 µM] | 2% | 13%[57.1 µM] | 4µM* | -12 | ? | i | 2µM*
C[n+]1ccc(/C=C/c2cc[n+](C)c3ccccc23)c2ccccc21 | / | / | 6% | -27% | / | / | / | /
c1ccc(-c2nc3c([nH]2)CCc2nonc2-3)cc1 | 27% | 6% | 5% | -39% | / | / | / | /
Cc1ccc2[nH]c(=O)c(CN(CCCN3CCOCC3)Cc3nnnn3C3CCCC3)cc2c1 | -29%[46.1 µM] | 8% | 9% | 20µM* | ? | ? | 3µM* | 5.4µM*
CCCCCn1c(CCNC(=O)c2cccc(C)c2)nc2ccccc21 | / | / | -2% | 11% | / | / | / | /
COC(=O)c1ccccc1S(=O)(=O)N(Cc1ccco1)Cc1cc2cc(OC)ccc2[nH]c1=O | -25%[46.1 µM] | 1% | 24% | 10µM* | 0 | 6* | i | 7.4µM*
COc1ccccc1C(=O)NCc1nnnn1-c1ccc(C)c(C)c1 | / | / | -2%[57.1 µM] | 25%[57.1 µM] | / | / | / | /
O=c1c(Cl)c(Cl)cnn1Cc1nnc(-c2ccc(Cl)cc2)o1 | -44% | -3% | 9% | 7.1µM* | 1 | 8.4* | i | 3.4µM*
Cc1ccc(C)c(CN2CCCN(Cc3ccccc3C)S2(=O)=O)c1 | / | / | 4% | 21% | / | / | / | /
CCc1c(C(C)S(=O)(=O)c2ccccc2)[nH]c(=O)n1CC (stereo unspecified) | 26% | 3% | -16%[57.1 µM] | 1.8µM* | -13 | 2.4* | 4µM* | 0.045µM*
CS(=O)(=O)c1ccc(C(=O)OCC(=O)N2CCC(Cc3ccccc3)CC2)cc1[N+](=O)[O-] | / | / | / | / | / | / | / | / | HepG2 tox=9µM*
CCN(CC)C(=O)COC(=O)c1ccc(S(C)(=O)=O)c([N+](=O)[O-])c1 | / | / | / | / | / | / | / | / | HepG2 tox=?
CC(=O)Nc1ccc(-c2cc(NC(C)=O)n(-c3ccccc3)n2)cc1 | -4%[46.1 µM] | 2% | 8%[57.1 µM] | 11%[57.1 µM] | / | / | / | /
CCOC(=O)C1(Cc2cccc(OC)c2)CCCN(C(=O)c2cc(CC(C)C)[nH]n2)C1 (stereo unspecified) | / | 4% | -6% | 2% | / | / | / | /
Cc1cccc(NC(=O)c2cccc(N3CCCS3(=O)=O)c2)c1 | / | / | 6%[57.1 µM] | 20%[57.1 µM] | / | / | / | /
COc1cc(CN2CCCCC2C(=O)Nc2ccc(Oc3ccccc3)nc2)ccc1O (stereo unspecified) | / | -5% | 1% | 13µM* | 6 | ? | i | 0.14µM*
O=C(O)c1ccc(C(=O)C(=O)c2ccccc2)cc1 | -18% | -1% | 2% | 8% | / | / | / | /
CS(=O)(=O)c1ccc(C(=O)OCC(=O)N2CCOCC2)cc1[N+](=O)[O-] | / | / | / | / | / | / | / | / | HepG2 tox=i
CCOC(=O)C1CCN(C(c2ccccn2)c2c(C)[nH]c3ccccc23)CC1 (stereo unspecified) | -23%[46.1 µM] | -2% | 1% | 2.5µM* | -25 | 1.5* | i | 0.19µM*
Cc1cc2oc(C(=O)N(Cc3ccc(N(C)C)cc3)Cc3ccco3)c(C)c2cc1Cl | / | / | 2% | 28% | / | / | / | /
COC(=O)c1ccc(NC(=O)c2ccccc2OCC(=O)Nc2ccc(Br)cc2)cc1 | / | / | 9% | 4% | / | / | / | /
Cc1ccc(NC(=O)c2cc(N3C(=O)C=CC3=O)ccc2N2CCOCC2)cc1Cl | ? | 0% | -9% | 3.5µM* | / | / | / | /
CCN1C(Nc2ccccc2)=NC[C@@H]1Cc1ccccc1 | / | / | 5% | 16µM* | -11 | ? | i | 0.87µM*
COc1cc(/C=C2/C(=O)NN(c3cccc(F)c3)C2=O)ccc1OC(=O)c1ccco1 | ? | -7% | -9% | 28µM* | 0 | ? | i | 6.8µM*
S=C(Nc1ccccc1)N1CCCCCC1 | -5%[46.1 µM] | 1% | 11%[57.1 µM] | 3%[57.1 µM] | / | / | / | /
CCN1CCN(c2ncc3c(n2)CCN(Cc2sccc2C)C3)CC1 | / | / | -1%[57.1 µM] | 1%[57.1 µM] | / | / | / | /
